From PubChem BioAssay (NCI)
Compounds without any hit were thinned out: in the full panel of roughly 83,000, 20% have a hit.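 In brief: 96-well plates, 48 h treatment, single concentration, percent growth endpoint.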 Active and inactive are the calls of the source. How the source made its calls: active means growth percent below 10; inactive means the rest.

Assays:
Experiment in all cases: NCI-60 one-dose screen, 48 h (100 = growth as untreated, 0 = no growth, -100 = all killed)
MOLT-4 leukemia = conditions: 10 µM
SR leukemia = conditions: 10 µM
RPMI-8226 leukemia = conditions: 10 µM
OVCAR-8 ovarian = conditions: 10 µM
OVCAR-5 ovarian = conditions: 10 µM
OVCAR-4 ovarian = conditions: 10 µM
SK-OV-3 ovarian = conditions: 10 µM
IGROV1 ovarian = conditions: 10 µM
OVCAR-3 ovarian = conditions: 10 µM
NCI/ADR-RES ovarian = conditions: 10 µM
T-47D breast = conditions: 10 µM
BT-549 breast = conditions: 10 µM
MDA-MB-435 melanoma = conditions: 10 µM
SW-620 colon = conditions: 10 µM
MCF7 breast = conditions: 10 µM unless noted
HCT-116 colon = conditions: 10 µM
HCC-2998 colon = conditions: 10 µM
KM12 colon = conditions: 10 µM
HS 578T breast = conditions: 10 µM

Measured: growth

COc1ccc(/C=C(\C)[N+](=O)[O-])cc1OC
active: MOLT-4 leukemia -25% | SR leukemia -17.4% | RPMI-8226 leukemia -20.2% | OVCAR-8 ovarian -27.8% | IGROV1 ovarian -18.5% | OVCAR-3 ovarian -76.3% | T-47D breast -21.6% | BT-549 breast -29.7% | MDA-MB-435 melanoma -59.1% | SW-620 colon -42.4% | MCF7 breast -34.6% | HCT-116 colon -28.9%
inactive: OVCAR-5 ovarian 67.8% | OVCAR-4 ovarian 17.2% | SK-OV-3 ovarian 104% | NCI/ADR-RES ovarian 90.5% | HCC-2998 colon 94.3% | KM12 colon 54.6%

O=C1C(=O)c2ccccc2-c2ccccc21
inactive: SK-OV-3 ovarian 93.7%
active: MOLT-4 leukemia -26.9% | SR leukemia 0.843% | RPMI-8226 leukemia -32.7% | OVCAR-8 ovarian -97.6% | OVCAR-5 ovarian -63.8% | OVCAR-4 ovarian -100% | IGROV1 ovarian -61.7% | OVCAR-3 ovarian -91% | NCI/ADR-RES ovarian -41.5% | T-47D breast -50% | BT-549 breast -75% | SW-620 colon -63.3% | MCF7 breast -66.4% | HCT-116 colon -81.5% | HCC-2998 colon -35.4% | KM12 colon -84.5%

O=[P+](O)c1ccccc1
inactive: MOLT-4 leukemia 107% | SR leukemia 102% | RPMI-8226 leukemia 98.6% | OVCAR-8 ovarian 99.9% | OVCAR-5 ovarian 108% | OVCAR-4 ovarian 114% | SK-OV-3 ovarian 101% | IGROV1 ovarian 115% | OVCAR-3 ovarian 109% | NCI/ADR-RES ovarian 106% | T-47D breast 99.9% | BT-549 breast 104% | SW-620 colon 106% | MCF7 breast 95.9% | HCT-116 colon 100% | KM12 colon 107%

O=C(CCl)Nc1ccc(Cl)cc1
inactive: MOLT-4 leukemia 32.8% | SR leukemia 29.6% | RPMI-8226 leukemia 60.4% | OVCAR-8 ovarian 53.3% | OVCAR-5 ovarian 53.5% | OVCAR-4 ovarian 17.6% | SK-OV-3 ovarian 85.8% | NCI/ADR-RES ovarian 68.3% | T-47D breast 56% | MDA-MB-435 melanoma 48.5% | SW-620 colon 39.7% | MCF7 breast 16.9% | HCT-116 colon 18.9% | HCC-2998 colon 98.3% | KM12 colon 67.8%
active: IGROV1 ovarian -4.08% | OVCAR-3 ovarian 0.0428%

COc1cc([C@@H]2c3cc4c(c(O)c3C[C@H]3COC(=O)[C@@H]32)OCO4)cc(OC)c1OC
inactive: OVCAR-8 ovarian 16.4% | OVCAR-5 ovarian 32.8% | OVCAR-4 ovarian 49.9% | T-47D breast 60.8% | SW-620 colon 15.9%
active: MOLT-4 leukemia -30.2% | SR leukemia -3.92% | RPMI-8226 leukemia -53.3% | SK-OV-3 ovarian -0.464% | IGROV1 ovarian -32.1% | OVCAR-3 ovarian -48.9% | NCI/ADR-RES ovarian -28.9% | BT-549 breast -12.9% | MDA-MB-435 melanoma -19.6% | MCF7 breast 8.86% | HCT-116 colon -38.4% | HCC-2998 colon -54.8% | KM12 colon 0.358%

CC(C)(C)OOC(=O)/C=C\C(=O)OOC(C)(C)C
inactive: MOLT-4 leukemia 107% | SR leukemia 93.5% | RPMI-8226 leukemia 112% | OVCAR-8 ovarian 97.4% | OVCAR-5 ovarian 99.3% | OVCAR-4 ovarian 104% | SK-OV-3 ovarian 108% | OVCAR-3 ovarian 113% | HS 578T breast 113% | NCI/ADR-RES ovarian 109% | T-47D breast 101% | BT-549 breast 104% | MDA-MB-435 melanoma 119% | SW-620 colon 98.7% | MCF7 breast 98.7% | HCT-116 colon 106% | HCC-2998 colon 104% | KM12 colon 94.6%

CC/C(=C/c1ccc(OC)cc1OC)[N+](=O)[O-]
active: MOLT-4 leukemia 6.34% | SR leukemia 2.47% | RPMI-8226 leukemia -7.24% | T-47D breast -12.9% | SW-620 colon -20.1% | MCF7 breast 0.465% | HCT-116 colon -58.8%
inactive: OVCAR-8 ovarian 18.4% | OVCAR-5 ovarian 35.9% | OVCAR-4 ovarian 93.7% | SK-OV-3 ovarian 124% | IGROV1 ovarian 39.6% | OVCAR-3 ovarian 58.7% | NCI/ADR-RES ovarian 41.8% | BT-549 breast 37.1% | HCC-2998 colon 102% | KM12 colon 25.5%

CS(=N)(=O)CCC(N)C(=O)O (stereo not drawn)
inactive: MOLT-4 leukemia 112% | SR leukemia 99.9% | RPMI-8226 leukemia 107% | OVCAR-8 ovarian 98% | OVCAR-5 ovarian 85.3% | OVCAR-4 ovarian 104% | SK-OV-3 ovarian 108% | IGROV1 ovarian 87.5% | OVCAR-3 ovarian 115% | NCI/ADR-RES ovarian 100% | T-47D breast 111% | BT-549 breast 99.2% | SW-620 colon 103% | MCF7 breast 101% | HCT-116 colon 97.1% | HCC-2998 colon 92.7% | KM12 colon 115%
